Bioassay records as filed in PubChem.
TRHR ag: agonists of human TRH receptor. TRHR cells, calcium flux fluo-8, FDSS agonist mode. activation, % at 2 µM. 360,000 tested, 0.18% active. AID 493084
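TRHR-expressing cells, plated overnight in medium with 10% serum, were loaded with fluo-8 calcium dye at room temperature. After a 10 s baseline, library compound was pin-added and calcium release was recorded kinetically (ex 480/em 530) as agonist response.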
D1 potentiator: human D1 dopamine receptor positive modulation | HEK293 TREx D1 cells, calcium flux, dopamine EC20 potentiation | 360,000 tested, 0.036% active | potentiation, % at 10 µM; in the data active = potentiation above about 30%
Target sequence (P21728 whole entry, looked up): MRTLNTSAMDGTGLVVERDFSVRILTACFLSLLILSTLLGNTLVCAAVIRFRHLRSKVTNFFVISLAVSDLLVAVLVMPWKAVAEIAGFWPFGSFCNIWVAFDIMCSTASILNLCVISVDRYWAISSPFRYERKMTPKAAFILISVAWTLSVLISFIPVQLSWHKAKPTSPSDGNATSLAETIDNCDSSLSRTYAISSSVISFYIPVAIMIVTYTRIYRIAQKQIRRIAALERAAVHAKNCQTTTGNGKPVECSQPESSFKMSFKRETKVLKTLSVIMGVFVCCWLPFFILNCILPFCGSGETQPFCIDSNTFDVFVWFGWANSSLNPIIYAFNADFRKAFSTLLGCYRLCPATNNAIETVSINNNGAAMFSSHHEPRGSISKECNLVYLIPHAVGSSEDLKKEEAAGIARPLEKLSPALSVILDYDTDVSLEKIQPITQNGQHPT
TRHR PAM: TRH receptor (human) allosteric enhancement. TRHR cells, fluo-8 calcium fluorescence, EC20 TRH enhancement. enhancement, % at 2 µM. 360,000 tested, 0.66% active. AID 493056; in the data active = enhancement above about 30%
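Enhancer read-out: after compound pinning and an initial kinetic agonist-mode read, an EC20 of TRH (10 nM final) was injected and fluo-8 calcium signal (Ex 480/Em 530) followed at 1 s/cycle for 100 cycles in TRHR-expressing cells.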
D1 ag: human D1 receptor agonism; 360,000 tested, 1% active; activation, % at 2 µM; HEK293 T-REx D1 cells, calcium flux, agonist mode; P21728; AID 504660
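Inducible HEK293 T-REx D1 cells, force-coupled to calcium signalling, were plated at 4000 cells/well with tetracycline and held overnight at 30 C. After no-wash calcium dye loading, compound-evoked calcium rise over 180 s flagged agonists.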
D1 antagonist: antagonists of human D1 dopamine receptor; P21728; HEK293 TREx D1 cells, calcium flux, dopamine EC80; hits give low values; activity change, negative = inhibition, % at 10 µM; 360,000 tested, 3.2% active; in the data active = activity change below about -30%
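Using tetracycline-induced force-coupled D1 Hek293 cells and a calcium dye, signals were followed for 180 s after compound, then for 180 s after EC80 dopamine, to detect inhibitors.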
Large screens that a line does not name were inactive; ! = not confirmed by another sample. Rows were chosen to be rich in hits. Some 4.7% of all compounds tested hit in one or more screens of this group. Cut-off read from the data, not from the text of the source, unless noted: active = activation above about 30%; inactive = the rest.

CC(C)C(=O)NNC(=O)CSc1nc(C2CCCCC2)nc2ccccc12	none
Cc1nc(C)c(-c2csc(Nc3ccc(O)cc3C)n2)s1	D1 antagonist -32
Cc1cc2c(c(=O)n1CCc1ccccc1)C(C(C)C)C(C#N)=C(N)O2 (stereo not given)	D1 antagonist -32
Cc1cccc(NC(=O)c2ccccc2O)c1C	D1 antagonist -32
CCOC(=O)N1CCc2c(sc3c2c(=O)n(Cc2ccccc2)c(=O)n3CC(=O)Nc2ccc(C)c(C)c2)C1	none
O=C(NCC(c1cccnc1)N1CCc2ccccc2C1)C(=O)Nc1ccccc1 (stereo not given)	none
CCC(C)(C)NC(=O)CN(C(=O)c1snc(C(N)=O)c1N)c1ccc2nc(C)sc2c1	D1 antagonist -55
CC(=O)N1CCOc2ccc(S(=O)(=O)NCCc3cccc(C)c3)cc21	none
O=C(c1cccc(OC2CCN(Cc3cc(F)cc(F)c3)CC2)c1)N1CCCC1	none
Cc1ccc(OC(C)C(=O)N(C)Cc2ccccc2)c([N+](=O)[O-])n1 (stereo not given)	TRHR PAM 39
CCC(C)NC(=O)Cn1c(=O)n(CCCC(=O)NCc2ccc(C)cc2)c(=O)c2ccccc21 (stereo not given)	none
Cc1ccc(NC(=O)CCNC(=O)c2ccc([N+](=O)[O-])cc2)cc1C	none
Cc1cc(N2CCN(c3ccc(C(F)(F)F)cc3[N+](=O)[O-])CC2)c2ccccc2n1	TRHR PAM 35
CCCS(=O)(=O)N1CCN=C1SCc1cccc(C)c1	D1 antagonist -30
COc1cc2c(cc1OC)CN(C(=O)CSc1ccc(F)cc1)CC2	D1 antagonist -87.4
OCCN1CCN(CC/C=C2/c3ccccc3Sc3ccc(C(F)(F)F)cc32)CC1	D1 antagonist -88
CCCCOc1ccc(NC2=NC3(CCCCC3)N=C(N)N2)cc1	none
Cc1cnc(NC(=O)C2=C(O)c3ccccc3S(=O)(=O)N2C)s1	D1 antagonist -52!
Cc1ccccc1C(=O)Nc1nnc(SCc2cc(=O)c3c(C)ccc(C)c3[nH]2)s1	none
Cc1cc(/C=C(/C#N)c2nc3ccccc3[nH]2)c(C)n1-c1ccccc1C(=O)O	none
COc1cccc(NC(=O)CSc2nc(=O)n(Cc3ccncc3)c3c2CCCC3)c1	D1 potentiator 37
N#C[C@@H]1N(Cc2ccccc2)C(=O)[C@H]2CC3C=CC21O3 (stereo not given in full)	D1 antagonist -31.7
O=C(CSc1nnc2scc(-c3ccc(Cl)cc3)n12)Nc1ccccc1F	none
CCOC(=O)CN(Cc1ccccc1)C(C(=O)NC1CCCCC1)c1ccccc1 (stereo not given)	none
Clc1ccccc1CSc1nnc(Cn2cnc3ccccc32)n1-c1ccccc1	D1 antagonist -82
Cc1ccc2nc(/C(C#N)=C/c3ccc(-c4ccccc4C(=O)O)o3)[nH]c2c1	TRHR ag 70, D1 ag 49
CCCN1CCN(c2ncnc3scc(C4COc5ccccc5O4)c23)CC1 (stereo not given)	TRHR PAM 36
CC(C)n1cnnc1SCC(=O)Nc1ccc(N2CCCCC2)cc1	none
O=S(=O)(Nc1ccc(-n2cnnn2)cc1)c1cccc(Cl)c1	none
CCOC(=O)Cc1csc(NC(=O)NC2(C(F)(F)F)Oc3cc(Cl)c(Cl)cc3O2)n1	D1 ag 34.7
COc1cn(-c2ccccc2)nc1C(=O)Nc1ccccc1	none
COc1ccc(NC(=O)C(=O)NCC(c2cccnc2)N2CCc3ccccc3C2)cc1 (stereo not given)	D1 antagonist -40
COC(=O)C(C)Oc1ccc(Cc2ncc(C(F)(F)F)cc2Cl)cc1 (stereo not given)	D1 antagonist -37
Cc1cc(=O)n2c(C(=O)Nc3ccc(Br)cc3)c(C(=O)Nc3ccccc3)sc2n1	none
Cc1cccc(-n2c(=O)c3ccccc3n(Cc3ccccc3)c2=O)c1	none
C=CCN1C=CC(=CC=C(C#N)C#N)C=C1	TRHR ag 46, D1 ag 96
Cc1ccc(S(=O)(=O)N(C)c2ccc(C(=O)Nc3cccc(C)n3)cc2)cc1	none
O=C(COC(=O)c1ccc(Cl)cc1Cl)Nc1cccc(S(=O)(=O)NC2=NCCC2)c1	none
CN(CC(=O)Nc1ccc([N+](=O)[O-])cc1Br)Cc1c(F)cccc1Cl	D1 antagonist -32
O=C(Nc1ccc(Cc2ccncc2)cc1)c1ccc(N2CCOCC2)c([N+](=O)[O-])c1	D1 antagonist -44
